From PubChem
VACV Venus inh: vaccinia inhibition (Venus reporter); Vaccinia virus Venus reporter expression, fluorescence; Potency, µM (series often up to 36.5 µM), without a hit: at the highest dose activity change, negative = inhibition, usual class: inhibitors; 0.46% of 330,000 active; AID 720580; calls by dose curve; tested in A549 cells; further: potency means the concentration at half of the fitted maximal effect; nearly all actives have a fitted effect of over 30% in size
HCMV antiviral: human cytomegalovirus inhibition | HFF cells, HCMV-luciferase reporter, 72 h; hits give low values | activity change, negative = inhibition, % at 57.5 µM | 4.5% of 410,000 active | AID 1259415; in the data active means activity change below about -60%; inconclusive means no clear call, values can overlap the other calls; inactive means above about -39%
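Two-dose cell screen: HFF monolayers treated with compounds and infected with luciferase-expressing HCMV at 1 PFU/cell, 72 h at 37C, then lysed for luciferase measurement.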
LASV entry inh: blocks Lassa virus binding to or entry into cells | Lassa virus pseudotype entry inhibition, cell reporter | Potency, µM (top dose mostly 37.9 µM), inactives show at the top dose activity change, negative = inhibition, usual class: inhibitors | 1.2% of 300,000 active | AID 540256; calls by dose curve; tested in HEK293 cells; further: potency means the concentration at half of the fitted maximal effect; nearly all actives have a fitted effect of over 50% in size
FMDV inh: antivirals against foot and mouth disease virus. 1.2% of 410,000 active. Potency, µM (highest dose often 57.9 µM), without a hit: at the highest dose activity change, negative = inhibition, actives largely listed as inhibitors. AID 1159524. FMDV antiviral cell-based qHTS; calls by dose curve; tested in HEK293T cells; further: read-out not given here; potency means the concentration at half of the fitted maximal effect; nearly all actives have a fitted effect of over 45% in size
VACV mCherry inh: vaccinia inhibition (mCherry reporter); Potency, µM (titrated, usually from 36.5 µM), inactives show at the top dose activity change, negative = inhibition, actives largely listed as inhibitors; Vaccinia virus mCherry reporter infection, fluorescence; 0.63% of 310,000 active; calls by dose curve; tested in A549 cells; further: potency means the concentration at half of the fitted maximal effect; nearly all actives have a fitted effect of over 35% in size
Marburg entry inh: inhibitors of Marburg virus binding or cell entry | Marburg virus pseudotyped entry inhibition, cell reporter | Potency, µM (doses to about 37.8 µM), for the others: top-dose activity change, negative = inhibition, actives largely listed as inhibitors | 1.8% of 300,000 active; calls by dose curve; tested in HEK293 cells; further: potency means the concentration at half of the fitted maximal effect
* hit, by the source's call; [ ] = another dose, or the depositor's remark. An excerpt weighted towards active compounds, which were near 6.5% of everything screened. On the % scale 0 is the no-effect control and ±100 the full control effect.

Results for Cc1cc(OC(C)C(=O)NCC2CCC(C(=O)O)CC2)c2c(C)cc(=O)oc2c1 (centres undefined) ?
VACV Venus inh: 1%; HCMV antiviral: -10; FMDV inh: -15%; VACV mCherry inh: -6%

How did COc1ccc(CN2C[C@H](Sc3nc4ccccc4[nH]3)C[C@H]2C(=O)N2CCCN(C)CC2)cc1C do in these assays?
VACV Venus inh: 14%; FMDV inh: -12%; VACV mCherry inh: 2%

Results for CN(C)CC(=O)N1[C@H](C(=O)Nc2nccs2)[C@@H](CO)[C@@H]2Cn3c(ccc(C4=CCCCC4)c3=O)[C@@H]21 ?
HCMV antiviral: -6

How did COc1cccc(/C=C/C(=O)OCC(=O)Nc2ccc3c(c2)OCO3)c1 do in these assays?
VACV Venus inh: -15%; HCMV antiviral: -97*; FMDV inh: -10%; VACV mCherry inh: -17%

Results for O=C(CSc1nc(CCC2CCCC2)nc2ccccc12)NCc1ccc2c(c1)OCO2 ?
VACV Venus inh: -22%; HCMV antiviral: inconclusive; LASV entry inh: inconclusive; FMDV inh: -3%; VACV mCherry inh: -5%; Marburg entry inh: 13µM*

How did O=C(Nc1ccccn1)C1CCN(c2ncnc3c2nc2n3CCCCC2)CC1 do in these assays?
HCMV antiviral: -84*; FMDV inh: inconclusive

What do the screens show for `CN(c1ccc(OCC(=O)N2CCN(C/C=C/c3ccccc3)CC2)cc1)S(=O)(=O)c1cccs1`?
HCMV antiviral: -82*; FMDV inh: inconclusive

Results for COc1cc(/C=C/C(=O)NC(=O)c2ccccc2O)ccc1OC(C)=O ?
VACV Venus inh: inconclusive; HCMV antiviral: 16; FMDV inh: 35%; VACV mCherry inh: 5.6µM*

How did Cc1[nH]c2ccccc2c1C(=O)CSc1nc2ccccc2c(=O)n1-c1ccccc1F do in these assays?
HCMV antiviral: -89*

Results for CCc1nnc(N/N=C/c2ccccc2Cl)n1N ?
VACV Venus inh: inconclusive; HCMV antiviral: -3; LASV entry inh: inconclusive; VACV mCherry inh: inconclusive; Marburg entry inh: 4%

Results for Cc1ccc(NC(=O)Cc2ccccc2Cl)cc1S(=O)(=O)N(C)C ?
VACV Venus inh: -22%; HCMV antiviral: -35; LASV entry inh: inconclusive; FMDV inh: -17%; VACV mCherry inh: inconclusive; Marburg entry inh: inconclusive

What do the screens show for `CCOCCCNC(=O)CCc1ccc(-n2cnc3cccnc32)cc1`?
VACV Venus inh: -9%; HCMV antiviral: -67*; LASV entry inh: 19%[46.1 µM]; FMDV inh: 4%; VACV mCherry inh: -12%; Marburg entry inh: -2%[46.1 µM]

What do the screens show for `Cc1c(C)n(CCCN(C)C)c2ncnc(Nc3ccccc3)c12`?
HCMV antiviral: 33; FMDV inh: -1%

How did Cc1nn(-c2ccccc2)c(Cl)c1C(=O)OC(C)C(=O)Nc1ccc2c(c1)OCO2 (centres undefined) do in these assays?
VACV Venus inh: -10%; HCMV antiviral: -19; LASV entry inh: -7%; FMDV inh: -21%; VACV mCherry inh: -14%; Marburg entry inh: -1%

What do the screens show for `COc1cccc(-c2nc(NC3CCCC3)c3ccccc3n2)c1O`?
FMDV inh: 28µM*

Results for CN(CCC#N)C(=O)COC(=O)c1ccc(Cl)c(S(=O)(=O)N(C)c2ccccc2)c1 ?
VACV Venus inh: -8%; HCMV antiviral: -4; LASV entry inh: -11%; FMDV inh: -19%; VACV mCherry inh: -12%; Marburg entry inh: 2%[46.1 µM]

Results for COc1ccc(CN(C)CC(=O)Nc2ccc(N3CCOCC3)cc2)cc1OC ?
VACV Venus inh: -6%; HCMV antiviral: 0; LASV entry inh: 1%; FMDV inh: -18%; VACV mCherry inh: -18%; Marburg entry inh: inconclusive

How did CCN(CC)C(=O)c1cccc(-c2csc(C(O)c3ccc(F)c(OC)c3)n2)c1 (centres undefined) do in these assays?
VACV Venus inh: inconclusive; HCMV antiviral: -62*; FMDV inh: inconclusive; VACV mCherry inh: -27%

Results for CC(=O)Nc1ccc(N2C(C(C)=O)=NN(c3ccc(Cl)cc3)C2c2sccc2C)cc1 (centres undefined) ?
HCMV antiviral: 10; LASV entry inh: inconclusive; FMDV inh: inconclusive; Marburg entry inh: 21µM*

How did N#CC1=C(SCC(=O)Nc2nccs2)NC(=O)CC1c1ccccc1 (centres undefined) do in these assays?
VACV Venus inh: -4%; HCMV antiviral: -18; LASV entry inh: 15%; FMDV inh: -8%; VACV mCherry inh: -19%; Marburg entry inh: 8%

How did CC1(Oc2cccc(F)c2)CCN(Cc2ccc3ccccc3c2)C1 (centres undefined) do in these assays?
VACV Venus inh: 1%; HCMV antiviral: -6; FMDV inh: -20%; VACV mCherry inh: -4%

What do the screens show for `CC(C)(C)C(=O)N1CCN(c2ccc(NC(=O)c3ccc4c(c3)OCCO4)cc2)CC1`?
VACV Venus inh: -14%; HCMV antiviral: -68*; LASV entry inh: inconclusive; FMDV inh: 32µM*; VACV mCherry inh: -22%; Marburg entry inh: inconclusive

Results for C=CCN(c1ccccc1OC)S(=O)(=O)c1ccc(Cl)c(C(=O)NCc2ccco2)c1 ?
VACV Venus inh: -21%; HCMV antiviral: -16; FMDV inh: 0%; VACV mCherry inh: -15%

How did Cc1ccc(S(=O)(=O)N(C)C[C@@H]2Oc3ccc(NC(=O)Nc4cccc5ccccc45)cc3C(=O)N([C@H](C)CO)C[C@H]2C)cc1 do in these assays?
VACV Venus inh: inconclusive; HCMV antiviral: -9; FMDV inh: -13%; VACV mCherry inh: -18%

What do the screens show for `O=C(Nc1nc2cc3c(cc2s1)OCO3)C1=COCCO1`?
VACV Venus inh: -26%; HCMV antiviral: -71*; LASV entry inh: inconclusive; FMDV inh: -83%; VACV mCherry inh: inconclusive; Marburg entry inh: 0.65µM*

Results for COc1cccc(NC(=O)c2ccccc2NS(C)(=O)=O)c1 ?
HCMV antiviral: 78; LASV entry inh: inconclusive; FMDV inh: -10%; Marburg entry inh: inconclusive

How did C[C@@H]1CC[C@H]2C(=O)N(Cc3ccccc3)C[C@H](O)CN2[C@H]1c1ccc(Br)cc1 do in these assays?
Marburg entry inh: -24%[14.2 µM]

How did COc1ccc2c(c1)c(CC(=O)Nc1cc(C)cc(C)c1)c(C)n2C(=O)c1ccc(Cl)cc1 do in these assays?
VACV Venus inh: -13%; HCMV antiviral: 8; LASV entry inh: 14%[46.1 µM]; FMDV inh: -9%; VACV mCherry inh: -13%; Marburg entry inh: inconclusive

How did COc1ccc(C[C@H]2CN3C(=NC[C@@H]3Cc3ccc(O)cc3)N2C[C@H](C)NC(=O)c2ccc(C)c(Br)c2)cc1 do in these assays?
VACV Venus inh: 13µM*; FMDV inh: -18%; VACV mCherry inh: inconclusive

Results for O=C(O)C1CCCN1c1nc(-c2ccc(Cl)c(Cl)c2)cc(C(F)(F)F)n1 (centres undefined) ?
VACV Venus inh: inconclusive; HCMV antiviral: 0; LASV entry inh: inconclusive; FMDV inh: -26%; VACV mCherry inh: inconclusive; Marburg entry inh: 0.5µM*
